Source: PubChem
Shiga inhibitor: inhibitors of Shiga toxin in Vero cells; Vero cells, Shiga toxin protein synthesis inhibition reporter; inhibition, % at 38.7 µM; 290,000 compounds, 9.2% hits; AID 2315; in the data active = inhibition mostly above about 28%, no sharp cut-off; inactive = mostly below about 43%; also: 0% is about no effect
CHX counter: affects cycloheximide protein synthesis inhibition readout, counter-screen; cell reporter, cycloheximide protein synthesis inhibition counterscreen; max response, %; 300,000 compounds, 12% hits; in the data active = max response mostly above about 13%, no sharp cut-off; inactive = mostly below about 14%; also: read at 38.3 µM for the half of the compounds with a filed dose; 0% is about no effect
Pf growth 48h: inhibits P. falciparum growth in the first generation, 48 h | P. falciparum luciferase growth in erythrocytes, 48 h | Potency, µM (highest dose often 28.7 µM), without a hit: at the highest dose activity change, negative = inhibition, most hits filed as inhibitors | 310,000 compounds, 5.9% hits | AID 504832; also: potency is read from the fitted curve at half-maximal effect; % is scaled to controls: 0 for no effect and ±100 for the full control effect
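Luciferase-expressing parasites in RBCs, 2% Hct / 0.1% parasitemia final; RPMI 1640 + 0.5% Albumax; 37 C, 5% CO2, one generation; luminescence read-out, lower signal = inhibition.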
HCV inhibitor: HCV inhibition; Huh7.5.1 HCVcc-Cre infection, luciferase reporter, 44 h; Potency, µM (top dose mostly 41.8 µM), for inactives: top-dose activity change, negative = inhibition, usual class: inhibitors; 340,000 compounds, 3.4% hits; AID 651820; also: potency is read from the fitted curve at half-maximal effect; % is scaled to controls: 0 for no effect and ±100 for the full control effect
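Cells seeded at 1,000/well and cultured 4 h, then compounds added followed by HCVcc-Cre virus (~0.5 moi). After 44 h further culture, luciferase substrate was added, plates held 15 min at room temperature, and luminescence read for 15 sec.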
HCMV inh: blocks human cytomegalovirus replication; HFF cells, HCMV-luciferase reporter, 72 h; stronger effect = lower value; activity change, negative = inhibition, % at 57.5 µM; 410,000 compounds, 4.5% hits; in the data active = activity change below about -60%; inconclusive = no clear call, values can overlap the other calls; inactive = above about -39%; also: % is scaled to controls: 0 for no effect and ±100 for the full control effect
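Two compound doses tested in HFFs infected with HCMV-luciferase, MOI 1 PFU/cell, 72 h at 37C. Lysate luminescence read with OneGlo; data normalized against buffer-only and 10uM Salinomycin inhibitor controls.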
Pf growth 96h: P. falciparum growth inhibition at 96 hour, primary screen for plastid delayed-death inhibitors; Potency, µM (titrated, usually from 28.7 µM), inactives show at the highest dose activity change, negative = inhibition, actives largely listed as inhibitors; P. falciparum luciferase reporter growth, 96 h; 320,000 compounds, 6.9% hits; also: potency is read from the fitted curve at half-maximal effect; % is scaled to controls: 0 for no effect and ±100 for the full control effect
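Delayed-death screen, second-generation endpoint: infected erythrocytes, 2% hematocrit, 0.05% parasitemia final; 96 hours at 37 C, 5% CO2; luciferase detection reagent; luminescence decrease equals reduced growth.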
An asterisk follows results filed as active; [ ] = remark or other dose. Sampled rows, rich in hits. Any-hit rate of the full collection: about 21%. Unless noted, calls follow the shape of the dose curve; as a rule, active = well fitted inhibition curve with a large enough effect; inconclusive = small, poorly fitted or top-dose-only effect, or another doubt; inactive = no such curve, though single readings can be large or run the other way.

What do the screens show for `Cc1nc(SCC(=O)Nc2ccc(S(=O)(=O)N3CCOCC3)cc2)c2c(C)c(C)sc2n1`?
HCV inhibitor: 7.1µM*; HCMV inh: 32

How did Cc1cccc(NC(=S)NNC(=O)c2csc3c2CCCC3)c1 do in these assays?
Shiga inhibitor: 26; CHX counter: 29*; Pf growth 48h: 96%; HCMV inh: 22; Pf growth 96h: 118%

What do the screens show for `CC1CC(=S)Nc2ccccc2N1C(=O)Nc1ccccc1` (centres undefined)?
Shiga inhibitor: 15; CHX counter: 9; Pf growth 48h: 3.3µM*; HCV inhibitor: 20%; HCMV inh: -8; Pf growth 96h: inconclusive

Results for CCOC(=O)CC(=O)NC1(Cc2ccc(O)cc2)CCCCC1 ?
Shiga inhibitor: -6; CHX counter: -3; Pf growth 48h: 2%; HCV inhibitor: 18%; HCMV inh: 20; Pf growth 96h: -47%

What do the screens show for `NC(=O)c1cc(S(=O)(=O)N2CCN(c3cccc(Cl)c3)CC2)cs1`?
Shiga inhibitor: 2; CHX counter: 8; Pf growth 48h: -10%; HCV inhibitor: 6%; HCMV inh: -4; Pf growth 96h: 1.2µM*

How did COc1ccc(/C=N/Nc2nonc2N)cc1 do in these assays?
Shiga inhibitor: 67; CHX counter: 23*; Pf growth 48h: 35%; HCV inhibitor: 7%; HCMV inh: inconclusive; Pf growth 96h: 64%

Results for Cc1c2oc3c(C)ccc(C(=O)N[C@@H]4C(=O)N[C@H](C(C)C)C(=O)N5CCC[C@H]5C(=O)N(C)CC(=O)N(C)[C@@H](C(C)C)C(=O)O[C@@H]4C)c3nc-2c(C(=O)N[C@@H]2C(=O)N[C@H](C(C)C)C(=O)N3CCC[C@H]3C(=O)N(C)CC(=O)N(C)[C@@H](C(C)C)C(=O)O[C@@H]2C)c(N)c1=O ?
Shiga inhibitor: -6; CHX counter: 1; Pf growth 48h: 0.0048µM*; Pf growth 96h: 0.0024µM*

Results for COc1ccc(-c2csc(C(C)(O)c3ccccc3)n2)cc1 (centres undefined) ?
HCMV inh: 12

Results for CN1/C(=C\C(=O)C[n+]2cccc(Br)c2)C(C)(C)c2ccccc21 ?
Shiga inhibitor: 10; CHX counter: 1; Pf growth 48h: 2.3µM*; HCV inhibitor: -25%; HCMV inh: -83*; Pf growth 96h: 15µM*

Results for CS(=O)(=O)c1ccc(C(=O)Nc2ccc(S(=O)(=O)N3CCCCC3)cc2)cc1 ?
Pf growth 48h: inconclusive; HCV inhibitor: inconclusive; HCMV inh: -28; Pf growth 96h: inconclusive

Results for COc1cc(C(Nc2ccccn2)c2c(NC(=O)c3ccco3)sc(C)c2C)cc(OC)c1OC (centres undefined) ?
Shiga inhibitor: 76*; CHX counter: 29*; Pf growth 48h: 5.2µM*; HCV inhibitor: 2%; HCMV inh: 63; Pf growth 96h: 8.3µM*

What do the screens show for `O=S(=O)(c1ccc(F)cc1)N1CCN=C1SCc1cccnc1`?
Shiga inhibitor: 7; CHX counter: -4; Pf growth 48h: -16%; HCV inhibitor: 6%; HCMV inh: -67*; Pf growth 96h: 22%

Results for COc1cccc(C2C(C#N)=C(N)N(N(C)C)C3=C2C(=O)CCC3)c1 (centres undefined) ?
Shiga inhibitor: 11; CHX counter: 2; Pf growth 48h: 0%; HCV inhibitor: -5%; HCMV inh: 13; Pf growth 96h: -25%

Results for Cc1ccc(/C=N/NC(=O)c2ccccc2OCc2ccc(F)cc2)o1 ?
Shiga inhibitor: 25; CHX counter: 4; Pf growth 48h: inconclusive; HCV inhibitor: 10µM*; HCMV inh: inconclusive; Pf growth 96h: inconclusive

What do the screens show for `COc1ccc(OC)c2nc(-c3cccnc3)ccc12`?
Shiga inhibitor: 48*; CHX counter: 29*; HCV inhibitor: inconclusive; HCMV inh: 120; Pf growth 96h: 40%

How did Cc1cccc(N2CCN(C(=S)Nc3ccc4nc(N5CCN(C)CC5)cc(C)c4c3)CC2C)c1 (centres undefined) do in these assays?
Shiga inhibitor: -25; CHX counter: -4; Pf growth 48h: inconclusive; HCV inhibitor: inconclusive; HCMV inh: inconclusive; Pf growth 96h: 9.3µM*

Results for Cc1cccc(-c2nn3c(=O)cc(CN4CCN(C(=O)c5ccccc5Br)CC4)nc3s2)c1 ?
HCMV inh: 14

Results for COc1cc2c(cc1OC)C(=O)CCC2 ?
HCV inhibitor: 19%; HCMV inh: -32

What do the screens show for `CC(C)C[C@H]1COc2ccc(Cl)cc2S(=O)(=O)N1C[C@H](NC(=O)OC(C)(C)C)C(C)C`?
HCMV inh: -32

What do the screens show for `COc1ccc(CNN2CCCCC2C(=O)Nc2ccc(OC)c(OCC(C)C)c2)cc1OC` (centres undefined)?
Shiga inhibitor: -6; CHX counter: -1; Pf growth 48h: 28%; HCV inhibitor: -13%; HCMV inh: 0; Pf growth 96h: 15µM*

Results for O=C(NCc1ccc(Cl)cc1)c1noc2c1CCCCC2 ?
Shiga inhibitor: 47*; CHX counter: 32*; Pf growth 48h: 43%; HCV inhibitor: inconclusive; HCMV inh: 44; Pf growth 96h: 9.3µM*

How did CCc1nn2c(=O)cc(COC(=O)c3cccc(NC(=O)c4ccccc4C)c3)nc2s1 do in these assays?
HCMV inh: 29

How did O=C(c1cccs1)N1CCN(S(=O)(=O)c2ccccc2)CC1 do in these assays?
Shiga inhibitor: -11; CHX counter: -4; HCV inhibitor: 3%; HCMV inh: -7; Pf growth 96h: -3%

What do the screens show for `Cc1cc(C(F)(F)F)c2c(N)c(C(=O)Nc3c(Cl)cccc3Cl)sc2n1`?
HCMV inh: -26

What do the screens show for `CCC(=O)N1CCc2cc(Br)cc(S(=O)(=O)N3CCC(C(=O)Nc4ccccc4CC)CC3)c21`?
HCMV inh: 12

How did CCOC(=O)c1cn2nc(Oc3ccc(OC)cc3)ccc2n1 do in these assays?
Shiga inhibitor: 27; CHX counter: 9; Pf growth 48h: 2%; HCV inhibitor: -6%; HCMV inh: 2; Pf growth 96h: 23%

How did CC(=O)c1cccc(NS(=O)(=O)c2cc3c(cc2C)N(C(C)=O)CCO3)c1 do in these assays?
Shiga inhibitor: -4; CHX counter: 18; Pf growth 48h: 12%; HCV inhibitor: 10%; HCMV inh: 0; Pf growth 96h: inconclusive

What do the screens show for `Cc1ccc(OCCn2c(CCNC(=O)C3CCCCC3)nc3ccccc32)cc1`?
Shiga inhibitor: 13; CHX counter: 4

Results for COc1ccc(OC)c2[nH]c(=O)c(CCNC(=O)c3ccc(S(=O)(=O)N4CCCCC4)cc3)cc12 ?
Shiga inhibitor: 6; CHX counter: 0; Pf growth 48h: 9.3µM*; HCV inhibitor: -23%; HCMV inh: 35; Pf growth 96h: 55%

How did FC(F)(F)c1ccccc1NC(=S)Nc1cccc(Cl)c1 do in these assays?
Shiga inhibitor: -3; CHX counter: -6; Pf growth 48h: -9%[5.75 µM]; HCV inhibitor: 24%; HCMV inh: -76*; Pf growth 96h: inconclusive
